From ChEMBL document CHEMBL3988442, “University of Dundee, Small-Polar-MMV Screening Library” (2021) come the findings set out here.

The whole screen tested about 48,000 compounds, of which about 13,000 (27%) showed an effect of 50% or more. The list shows a part of the results.

This assay relates to Wolbachia pipientis. Briefly: Anti-Wolbachia Cell-Based Screen. It is filed as functional. Further details: scale not given: in the data most compounds retested in dose-response had high values. Particulars: 5 µM.
For `Cc1ccc(CN(C)C(=O)CN2CCCC2c2cnn(C)c2)o1` (stereo not drawn), the “Percent Effect” value stood at -1.976%. Then `CCn1ncc2c1CCCC2NCc1csc(COC)n1` (stereo not drawn), with 6.958%. Then `Cc1ncccc1NC(=O)[C@@H]1C[C@@H]2CCN(Cc3cccs3)C[C@H]2O1.O=C(O)C(F)(F)F.O=C(O)C(F)(F)F`, with -1.319%; and `CC(C)OCC(=O)N1CCCN(Cc2ccc(C#N)cc2)CC1`, with -9.345%; and `CCN1CC2(CC1=O)CN(Cc1cnn(C)c1)CCN(C(=O)C(C)C)C2.O=C(O)C(F)(F)F` (stereo not drawn), with -2.77%.

Take `CC(C)NC(=O)N1CCc2onc(C(=O)NCCN(C)C)c2C1.O=C(O)C(F)(F)F`: the “Percent Effect” value is -1.789%.

Consider `Cc1cnc(NC(=O)N2CCOCC2)s1`, for which the “Percent Effect” value was -16.98%. Then `CC(O)(CNc1ccccn1)c1ccccc1` (stereo not drawn), with 12.1%; and `CCSCC(C)NCc1nn(C)c2ccc(C)cc12` (stereo not drawn), with -30.17%.

Take `Cn1nc(C2CCN(C(=O)c3cccs3)CC2)c2cccnc21`: the “Percent Effect” value was 107.6%. Then `CCc1ccc(CN2CCN(c3ncc(Cl)cn3)CC2)nc1`, with -9.614%; and `CCC[C@@H]1CN(Cc2ccc(N(C)C)nc2)C[C@H]1N(C)C`, with -0.1894%.

As to `COc1cc(-c2n[nH]c(CN)n2)cc(OC)c1OC`, the “Percent Effect” value came out at 105.2%. Then `CC(Cn1cccn1)NC(=O)NCc1cccnc1` (stereo not drawn), with 125.3%; and `CCn1ccnc1CN1CCCN(C(=O)c2cncnc2C)CC1`, with -6.711%; and `CN(C)C(=O)N1C[C@@H](C(=O)NCc2ccco2)C[C@H]2OCC[C@H]21`, with 111.8%. Then `Cc1oc(C)c(C(=O)NCc2cccc(NC(=O)CN(C)C)c2)c1C`, with 14.93%. Consider `COCCNC(=O)C(C)n1nc(-c2ccco2)cc(N)c1=O` (stereo not drawn), for which the “Percent Effect” value was found to be 94.6%. Then `CC1c2cc(F)ccc2CCN1CCS(=O)(=O)C(C)C` (stereo not drawn), with 14%; and `CC(=O)NCCNC(=O)NCCCc1cccc(F)c1`, with -6.354%. Then `CCc1cnc(N)nc1N1CCCC2(CCOCC2)C1`, with 7.215%; and `COCc1nc(CN2CCN(c3ccc(OC)cc3)C(=O)C2C)no1` (stereo not drawn), with 94.02%. The figure for `Cn1nnc2c1C(COCC1CC1)CN(C(=O)Cc1ccccn1)C2` (stereo not drawn) is 3.096%. As for `O=C(O)C(F)(F)F.O=C(O)C(F)(F)F.O=C(c1cccnc1)N1CCn2nnc(COc3cccnc3)c2C1`, the “Percent Effect” value is recorded as -17.53%. The figure for `N#Cc1ncn(CCC(=O)Nc2cccc(Cl)c2)n1` is 93.03%. Then `COc1ccccc1CN(C)Cc1ccnc(C2CCCO2)n1` (stereo not drawn), with 134%. On to `Cc1nc(C2CCCN(C(=O)COCc3ccccc3Cl)C2)no1` (stereo not drawn), for which the “Percent Effect” value is -13.21%.

On to `CCOc1ncccc1C(=O)N1CC=C(c2ccc(O)cc2)CC1`, for which the “Percent Effect” value was determined as 32.78%. The figure for `Cc1c(Cl)c(C(=O)N2C[C@@H](C(=O)O)[C@H](c3cccnc3)C2)nn1C` is 7.348%; for `CC(C)c1nccn1C(C)C(=O)NCc1noc(Cc2cccs2)n1` (stereo not drawn) it is 8.731%; for `CN1CCCN(C(=O)c2cc(CN(C)CCc3ccccc3)on2)CC1` it is -31.64%. `CN(C)c1cccc(CNC(=O)Nc2cc(C#N)ccc2Cl)n1`: the “Percent Effect” value is 19.69%. The figure for `COCCc1noc(CN2CCCC2Cn2cccn2)n1` (stereo not drawn) is 82.73%.
